Bioassay records: PubChem BioAssay, Broad Institute
Most compounds without a hit are left out; they make up all but 6.7% or so of the library.
T cruzi growth-1 = T. cruzi proliferation inhibition; 77,000 tested, 5.9% active; T. cruzi beta-gal in NIH3T3, GalScreen luminescence, 90 h; AID 624255; inhibition, % at 8.34 µM;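 active = mean inhibition above about 93%, with at least 55% of replicates each passing it, limit read from the data, passing the limit was not always enough; inconclusive = only one of those two conditions holds; inactive = neither condition holds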
Pf Dd2 inh = inhibitors of Plasmodium falciparum Dd2 growth. P. falciparum Dd2 growth, SYBR Green, 72 h; active compounds read low. 94,000 tested, 2.3% active. activity change, % at 10 µM; in the data active = activity change below about -80%; inconclusive = no clear call, values can overlap the other calls
C diff HTS = inhibitors of Clostridium difficile growth; 86,000 tested, 0.25% active; AID 1259249; growth activity, negative = inhibition, % at 16 µg/mL (by protocol); Clostridium difficile clinical isolate growth, OD600, 24 h; active compounds read low;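 active = mean growth activity at or below -80% and every replicate also at or below -80%; inconclusive = mean at or below -80% but some replicate above -80%; inactive = mean growth activity above -80%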;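 note: 0% = DMSO wells and -100% = levofloxacin 16 µg/mL wells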
T cruzi growth-2 = inhibitors of T. cruzi proliferation | shares compounds with T cruzi growth-1 | T. cruzi beta-gal in NIH3T3, GalScreen luminescence, 90 h | inhibition, % at 8.35 µM | 5,600 tested, 72% active | AID 651739;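 active = mean replicate inhibition above about 95% and at least 55% of replicates individually reaching it, limit read from the data; inconclusive = only one of the two criteria is met; inactive = neither criterion is met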
T cruzi growth-3 = inhibitors of T. cruzi proliferation | shares compounds with T cruzi growth-1 | T. cruzi beta-gal in NIH3T3, GalScreen luminescence, 90 h | inhibition, % at 2.09 µM | 5,600 tested, 21% active;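 active = mean inhibition above about 95%, with at least 55% of replicates also reaching it, limit read from the data; inconclusive = meets just one of the two conditions; inactive = meets neither condition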;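 note: plate controls were neutral control median for no effect and positive control median for full effect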
NIH3T3 tox = cytotoxicity in mouse NIH/3T3 fibroblasts. AID 651742. cytotoxicity (signal decrease), % at 8.35 µM. shares compounds with T cruzi growth-1. NIH/3T3 viability, CellTiter-Glo ATP luminescence, 90 h. 5,600 tested, 14% active;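 active = mean signal decrease across replicates above about 35% based on untreated-well scatter, with enough replicates individually passing, limit read from the data; inconclusive = no rule stated though some were filed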;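 note: 0% = median of neutral control wells and 100% = median of positive control wells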
3T3 cytotox 2 = NIH/3T3 (mouse) viability loss; shares compounds with T cruzi growth-1; NIH/3T3 viability, CellTiter-Glo ATP luminescence, 90 h; inhibition, % at 24.9 µM; 5,600 tested, 56% active; AID 651744;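 active = mean loss of cell viability signal at or above a set limit, and enough replicates individually reaching it; inconclusive = meets only the mean limit or only the replicate share; inactive = meets neither condition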;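 note: 0% = median of neutral control wells and 100% = median of positive control wells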
An asterisk follows results filed as active; ? = inconclusive; nt = no result given; ! = repeats disagree.

SMILES	T cruzi growth-1	Pf Dd2 inh	C diff HTS	T cruzi growth-2	T cruzi growth-3	NIH3T3 tox	3T3 cytotox 2
O=C(CC1CC1)N1CC(=O)N2[C@H](CO)[C@@H](c3ccc(C#Cc4ccccc4)cc3)[C@@H]2C1	nt	-50	13	nt	nt	nt	nt
O=C(C[C@H]1C[C@@H]2c3cc(NC(=O)C4CCOCC4)ccc3O[C@@H]2[C@H](CO)O1)NCC(F)(F)F	22	13	7	nt	nt	nt	nt
C[C@H](CO)N1C[C@H](C)[C@H](CN(C)C(=O)CCC(F)(F)F)OCCCC[C@H](C)Oc2ccc(NS(=O)(=O)c3ccc(Cl)cc3)cc2C1=O	103*	-6	5	109*	57	-5	7
C[C@@H]1CCCCO[C@@H](CN(C)S(=O)(=O)c2cccs2)[C@H](C)CN([C@@H](C)CO)C(=O)c2cc(NC(=O)NC3CCCCC3)ccc2O1	93	-45	24	nt	nt	nt	nt
C[C@H]1CN([C@@H](C)CO)C(=O)Cc2cc(NC(=O)Nc3cccc4ccccc34)ccc2O[C@H]1CN(C)Cc1ccc2c(c1)OCO2	16	8	3	nt	nt	nt	nt
Cc1noc(C)c1S(=O)(=O)N(C)C[C@@H]1OCCCC[C@@H](C)Oc2ccc(NC(=O)C3CCCCC3)cc2C(=O)N([C@H](C)CO)C[C@@H]1C	23	-29	-1	nt	nt	nt	nt
COc1ccc2c3c(n(C)c2c1)[C@H](CO)N(S(C)(=O)=O)CC31CCN(CC2CCCC2)CC1	nt	-74	2	nt	nt	nt	nt
C[C@@H]1CN([C@H](C)CO)C(=O)c2cc(NS(=O)(=O)c3cccs3)ccc2O[C@H]1CN(C)C(=O)Nc1ccccc1	-4	-14	-8	nt	nt	nt	nt
Cc1cccc(S(=O)(=O)N2CCCCN3[C@H](CO)[C@H](c4ccc(-c5ccccc5)cc4)[C@H]3C2)c1	62	-72	52	nt	nt	nt	nt
C/C=C/c1ccc([C@@H]2[C@@H](CO)N(CCC(F)(F)F)C23CN(C(C)=O)C3)cc1	nt	0	-1	nt	nt	nt	nt
CNC[C@@H]1Oc2c(NC(=O)c3nc4ccccc4s3)cccc2C(=O)N([C@H](C)CO)C[C@@H]1C	24	-7	1	nt	nt	nt	nt
C[C@@H]1CN([C@H](C)CO)C(=O)c2cc(NS(=O)(=O)c3ccccc3)ccc2O[C@@H](C)CCCCO[C@H]1CN(C)Cc1ccc(C(=O)O)cc1	37	36	2	nt	nt	nt	nt
COc1ccc(S(=O)(=O)N(C)C[C@@H]2Oc3c(NS(=O)(=O)c4ccc(Cl)cc4)cccc3C(=O)N([C@@H](C)CO)C[C@H]2C)cc1	-13	41	7	nt	nt	nt	nt
C[C@@H]1CN([C@H](C)CO)C(=O)c2cccc(NC(=O)CCCCCC(=O)Nc3ccccc3N)c2O[C@@H]1CN(C)S(=O)(=O)c1ccc(F)cc1	nt	-80	-1	nt	nt	nt	nt
C[C@@H]1CN([C@@H](C)CO)S(=O)(=O)c2ccc(C#CC3CCCC3)cc2O[C@@H]1CN(C)C(=O)Nc1cc(F)ccc1F	nt	-31	nt	nt	nt	nt	nt
O=C(C[C@H]1C=C[C@H](NC(=O)NC2CCCCC2)[C@@H](CO)O1)NCc1ccccc1	6	0	nt	nt	nt	nt	nt
CCCNC(=O)N1CC2(C1)CN(C(=O)CC1CC1)[C@H](CO)c1[nH]c3cc(OC)ccc3c12	nt	-13	2	nt	nt	nt	nt
COCC#Cc1ccc2c(c1)O[C@@H](CN(C)S(=O)(=O)c1cccc(F)c1)[C@H](C)CN([C@H](C)CO)S2(=O)=O	29	-69	-1	nt	nt	nt	nt
CC(C)CC#Cc1ccc2c(c1)O[C@@H](CN(C)S(=O)(=O)c1cccc(F)c1)[C@@H](C)CN([C@@H](C)CO)S2(=O)=O	121*	-24	-1	91	112*	26	105*
COc1ccc(-c2ccc3c(c2)[C@H]2[C@H](CCN2C(=O)c2cnccn2)[C@H](CO)N3)cc1	108*	-43	-2	105*	112*	-4	-19
COc1cccc(S(=O)(=O)Nc2ccc3c(c2)[C@H]2C[C@H](CC(=O)NCc4cccc(F)c4)O[C@@H](CO)[C@H]2O3)c1	?	-38	3	82	12	-10	-12
COc1cccc(C(=O)Nc2ccc3c(c2)OC[C@@H](C)N(CC2CC2)C[C@@H](C)[C@H](OC)CN(C)C3=O)c1	13	-40	-2	nt	nt	nt	nt
O=C(C[C@@H]1C[C@H]2c3cc(NC(=O)Nc4ccccc4)ccc3O[C@H]2[C@H](CO)O1)NC1CCCC1	3	-2	1	nt	nt	nt	nt
COc1ccc2c3c([nH]c2c1)[C@H](CO)N(C(=O)C1CCCCC1)CC31CN(Cc2nccs2)C1	nt	-31	7	nt	nt	nt	nt
O=C(C[C@H]1CC[C@H]2[C@@H](COC[C@H](O)CN2C(=O)Nc2ccc(Cl)c(Cl)c2)O1)NCc1ccncc1	153*	-7	-97*!	110*	24	-2	18
SMILES	T cruzi growth-1	Pf Dd2 inh	C diff HTS	T cruzi growth-2	T cruzi growth-3	NIH3T3 tox	3T3 cytotox 2
COc1ccc2c3c([nH]c2c1)[C@H](CO)N(Cc1ccccc1)CC31CN(C(=O)Nc2cccc(F)c2)C1	nt	-48	8	nt	nt	nt	nt
C[C@@H]1CCCCO[C@H](CN(C)C(=O)Nc2ccc(C(F)(F)F)cc2)[C@H](C)CN([C@H](C)CO)C(=O)c2cc(NC(=O)CCC(F)(F)F)ccc2O1	107*	-79	3	106*	105*	-11	19
CCC(=O)N1C[C@@H](O)COC[C@@H]2O[C@@H](CC(=O)N3CCCCC3)CC[C@H]21	-13	4	-1	nt	nt	nt	nt
N#C[C@H]1[C@H](c2ccc(C#Cc3ccc(F)cc3)cc2)[C@H](CO)N1C(=O)C1CCCC1	104*	-43	-2	101*	71	-8	82*
COc1ccc(CNC(=O)C[C@H]2C[C@@H]3c4cc(NC(=O)C5CCC5)ccc4O[C@@H]3[C@H](CO)O2)cc1	165*	-28	4	11	9	2	-6
C[C@@H]1CN([C@@H](C)CO)C(=O)c2cc(C#CC3CCCCC3)cnc2O[C@H]1CN(C)C	-6	-37	-8	nt	nt	nt	nt
O=C(C1CCCC1)N1CC2(C1)[C@H](c1ccccc1)[C@@H](CO)N2CC1CC1	nt	-27	11	nt	nt	nt	nt
C[C@@H]1CN([C@@H](C)CO)C(=O)c2cc(NC(=O)NC3CCCCC3)ccc2O[C@H]1CN(C)Cc1ccc(-c2ccccc2)cc1	108*	13	42	102*	-18	38*	43*
CC(C)NC(=O)N(C)C[C@H]1OCCCC[C@H](C)Oc2ccc(NC(=O)NC3CCCCC3)cc2C(=O)N([C@@H](C)CO)C[C@H]1C	15	-29	-4	nt	nt	nt	nt
O=C(C[C@H]1CC[C@H]2[C@@H](COC[C@@H](O)CN2S(=O)(=O)c2cccc(Cl)c2)O1)Nc1ccc(-c2ccccc2)cc1	109*	-10	14	107*	108*	11	92*
C[C@H]1CN([C@@H](C)CO)C(=O)Cc2cc(NC(=O)C3CC3)ccc2O[C@@H]1CN(C)Cc1ccc(Cl)c(Cl)c1	60	-9	2	nt	nt	nt	nt
COCC(=O)Nc1ccc2c(c1)C(=O)N(C)C[C@H](OC)[C@H](C)CN(Cc1ccccc1F)[C@H](C)CO2	57	-46	nt	nt	nt	nt	nt
